PubChem BioAssay
Values without a mark were called inactive. For some of these results: Entries with a potency or affinity are not part of this list. The source made the active and inactive calls. Unless noted, no rule for the calls is given here.

Experiments:
[1] = antimalarial activity against Dd2 strain (AID 2302;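 active = growth inhibition above 50% at the single 2 µM test dose, taken to imply half-maximal potency below 2 µM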;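 also: 0% = DMSO untreated growth and 100% = chloroquine plus artemisinin killed control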); settings: P. falciparum Dd2 in RBCs, LDH growth readout, 72 h; at 2 µM; active compounds read high
[2] = HepG2 cytotoxicity, primary screen, cytotoxicity control for P. falciparum antimalarial project, cell-based, ATP luminescence (AID 2303;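 active = inhibition above 50%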;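 also: 0% = DMSO wells and 100% = digitonin-killed cells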); settings: HepG2 viability, 24-48 h, at 10 µM, active compounds read high
[3] = target: L-lactate dehydrogenase (Plasmodium falciparum (isolate CDC / Honduras)) (UniProt Q27743); assay: PfLDH activity inhibition – cell lysate, 3D7 strain, counter-screen for P. falciparum growth inhibition project (AID 2304);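 also: 0% = vehicle and 100% = reference inhibitor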; settings: P. falciparum 3D7 crude extract, LDH APAD/NBT absorbance; at 2 µM; active compounds read high
[4] = inhibition of 3D7 malaria parasite growth – strain 3D7 (AID 2306);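 also: 0% = DMSO wells and 100% = chloroquine plus artemisinin control wells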; settings: P. falciparum 3D7 erythrocytic growth, LDH absorbance, 72 h; at 2 µM; active compounds read high
[5] = target: Calcium-dependent protein kinase 1 (Plasmodium falciparum (isolate 3D7)) (UniProt P62344); assay: PfCDPK1 kinase inhibitors, biochemical, TCAMS library (AID 1159585; cut-off not given, nearly all actives have IC50 up to about 0.98 µM;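 also: inhibitors leave more ATP so luminescence rises with inhibition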); settings: recombinant PfCDPK1, Kinase-Glo ATP depletion luminescence
[6] = target: Plasmodium falciparum protein kinase 6 (PK6, PF3D7_1337100) (UniProt Q8IDW1); assay: PfPK6 kinase inhibitors, biochemical, TCAMS library (AID 1159586); settings: recombinant PfPK6, Kinase-Glo ATP depletion luminescence
[7] = target: Protein kinase 7 (PK7), Plasmodium falciparum 3D7 (PF3D7_0213400) (UniProt Q7YTF7); assay: inhibition of Plasmodium PK7 catalytic activity – biochemical, TCAMS antimalarial set, Kinase-Glo luminescence (AID 1159587); settings: recombinant PfPK7, Kinase-Glo ATP depletion luminescence
[8] = target: Calcium-dependent protein kinase 4 (Plasmodium falciparum (isolate 3D7)) (UniProt Q8IBS5); assay: PfCDPK4 kinase inhibitors, biochemical, TCAMS library (AID 1159588; cut-off not given, nearly all actives have IC50 up to about 0.91 µM); settings: recombinant PfCDPK4, Kinase-Glo ATP depletion luminescence
Calcium-dependent protein kinase 4 (Plasmodium falciparum (isolate 3D7)), sequence (Q8IBS5 whole entry, looked up): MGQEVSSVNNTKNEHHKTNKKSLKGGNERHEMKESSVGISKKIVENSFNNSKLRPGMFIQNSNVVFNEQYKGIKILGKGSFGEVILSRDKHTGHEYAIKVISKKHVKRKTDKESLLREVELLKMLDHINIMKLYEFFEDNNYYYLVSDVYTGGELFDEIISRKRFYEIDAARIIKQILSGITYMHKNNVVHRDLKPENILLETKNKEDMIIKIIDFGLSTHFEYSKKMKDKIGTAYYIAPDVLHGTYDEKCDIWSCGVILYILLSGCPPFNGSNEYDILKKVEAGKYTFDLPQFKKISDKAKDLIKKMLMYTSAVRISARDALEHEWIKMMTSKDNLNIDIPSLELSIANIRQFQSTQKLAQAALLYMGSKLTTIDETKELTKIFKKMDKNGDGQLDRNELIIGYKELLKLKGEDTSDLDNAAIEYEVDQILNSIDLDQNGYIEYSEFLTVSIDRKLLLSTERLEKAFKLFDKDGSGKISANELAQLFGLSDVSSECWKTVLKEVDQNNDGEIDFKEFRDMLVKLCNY

L-lactate dehydrogenase (Plasmodium falciparum (isolate CDC / Honduras)), sequence (Q27743 whole entry, looked up): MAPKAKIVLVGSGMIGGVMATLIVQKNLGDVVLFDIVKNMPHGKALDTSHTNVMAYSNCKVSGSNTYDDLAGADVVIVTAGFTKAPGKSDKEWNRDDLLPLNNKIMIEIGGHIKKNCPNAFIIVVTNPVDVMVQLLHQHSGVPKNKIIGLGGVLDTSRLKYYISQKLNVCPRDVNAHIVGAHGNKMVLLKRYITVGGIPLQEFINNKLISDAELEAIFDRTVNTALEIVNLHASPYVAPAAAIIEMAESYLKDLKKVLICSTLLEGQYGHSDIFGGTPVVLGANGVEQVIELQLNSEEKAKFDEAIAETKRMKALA
Calcium-dependent protein kinase 1 (Plasmodium falciparum (isolate 3D7)), sequence (P62344 whole entry, looked up): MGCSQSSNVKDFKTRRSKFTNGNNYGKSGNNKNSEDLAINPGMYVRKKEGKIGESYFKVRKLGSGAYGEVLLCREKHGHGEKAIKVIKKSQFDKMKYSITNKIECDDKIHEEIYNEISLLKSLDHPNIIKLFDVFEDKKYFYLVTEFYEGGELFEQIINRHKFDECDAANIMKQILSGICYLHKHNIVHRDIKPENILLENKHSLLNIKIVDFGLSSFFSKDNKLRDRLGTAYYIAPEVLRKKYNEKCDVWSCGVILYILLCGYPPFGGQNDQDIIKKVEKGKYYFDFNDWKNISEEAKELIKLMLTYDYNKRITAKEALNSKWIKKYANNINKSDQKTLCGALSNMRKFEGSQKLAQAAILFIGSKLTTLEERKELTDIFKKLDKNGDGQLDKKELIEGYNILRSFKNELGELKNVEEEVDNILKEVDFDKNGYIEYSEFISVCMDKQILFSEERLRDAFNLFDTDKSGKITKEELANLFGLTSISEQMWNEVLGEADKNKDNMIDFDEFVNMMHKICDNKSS
Plasmodium falciparum protein kinase 6 (PK6, PF3D7_1337100), sequence (Q8IDW1 1-305): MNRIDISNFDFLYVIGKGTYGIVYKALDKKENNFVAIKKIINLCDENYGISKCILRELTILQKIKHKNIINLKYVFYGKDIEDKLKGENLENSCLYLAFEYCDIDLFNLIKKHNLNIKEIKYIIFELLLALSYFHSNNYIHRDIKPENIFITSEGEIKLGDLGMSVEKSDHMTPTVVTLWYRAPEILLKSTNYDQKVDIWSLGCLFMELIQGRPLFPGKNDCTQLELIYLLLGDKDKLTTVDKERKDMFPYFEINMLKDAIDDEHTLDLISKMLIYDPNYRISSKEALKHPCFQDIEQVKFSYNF
Protein kinase 7 (PK7), Plasmodium falciparum 3D7 (PF3D7_0213400), sequence (Q7YTF7 1-343): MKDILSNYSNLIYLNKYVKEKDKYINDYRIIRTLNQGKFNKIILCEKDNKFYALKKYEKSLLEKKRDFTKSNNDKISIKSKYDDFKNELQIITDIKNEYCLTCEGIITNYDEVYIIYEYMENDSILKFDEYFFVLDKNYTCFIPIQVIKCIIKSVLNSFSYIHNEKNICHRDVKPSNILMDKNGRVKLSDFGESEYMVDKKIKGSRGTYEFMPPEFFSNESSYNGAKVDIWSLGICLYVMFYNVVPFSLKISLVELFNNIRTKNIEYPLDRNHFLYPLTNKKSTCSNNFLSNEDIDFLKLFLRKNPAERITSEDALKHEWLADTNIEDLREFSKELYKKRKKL

SMILES | growth inhibition [1] | inhibition [2] | inhibition [3] [%] | growth inhibition [4] | outcome [5] | outcome [6] | outcome [7] | outcome [8]
O=C(/C=C/c1ccc(Cl)c(Cl)c1)NCCCCCN1CCC(NC(=O)Nc2ccc3c(c2)OCO3)CC1 | 5% | 12% | 6 | 103% (active) | inactive | inactive | inactive | inactive
CC(C)(CNCc1ccc(C(F)(F)F)cc1)c1nc(-c2ccc(Cl)c(O)c2)c(-c2ccncc2)[nH]1 | 98% (active) | 42% | -1 | 101% (active) | inactive | inactive | inactive | inactive
COc1cc(N(C)Cc2cnc3nc(N)nc(N)c3n2)cc(OC)c1OC | 2% | 32% | 1 | 95% (active) | inactive | inactive | inactive | inactive
O=C(Nc1ccc(Br)cc1)N(CCN1CCOCC1)CC(O)COc1ccc(Cl)c(F)c1 (stereo not given) | 30% | 3% | -4 | 98% (active) | inactive | inactive | inactive | inactive
O=C(C=Cc1ccc(Cl)c(Cl)c1)NCCCCCN1CCC(CCNS(=O)(=O)c2ccc(F)cc2)CC1 | -5% | 36% | 2 | 88% (active) | inactive | inactive | inactive | inactive
CS(=O)(=O)NCCCNCc1ccc(-c2cccc(-c3nc4ccc(C(F)(F)F)cc4[nH]3)c2)cc1 | 83% (active) | 17% | 1 | 100% (active) | inactive | inactive | inactive | inactive
Cc1ccoc1C(=O)Nc1cccc(-c2cccc(-c3nc4ccc(C(F)(F)F)cc4[nH]3)c2)c1 | 37% | 39% | -6 | 98% (active) | inactive | inactive | inactive | inactive
Cc1ccnc(-n2c(C)cc(C=C3SC(=Nc4ccccc4)N(Cc4ccco4)C3=O)c2C)c1 | 98% (active) | -5% | -1 | 99% (active) | inactive | inactive | inactive | inactive
NC1CCCN(Cc2ccc(-c3cccc(-c4nc5ccc(F)cc5[nH]4)c3)cc2)C1 (stereo not given) | 75% (active) | 54% (active) | 1 | 100% (active) | inactive | inactive | inactive | inactive
O=C(Cn1c(SCc2cccc(F)c2F)cc(=O)c2ccccc21)N(CCc1cnc[nH]1)Cc1ccc(-c2ccc(C(F)(F)F)cc2)cc1 | 72% (active) | 18% | 7 | 101% (active) | inactive | inactive | inactive | inactive
CCc1cn(C)c2c(N3CCCC3=O)cc(C(=O)N[C@@H](Cc3ccccc3)[C@H](O)CNCc3cccc(OC)c3)cc12 | 97% (active) | 7% | 0 | 96% (active) | inactive | inactive | inactive | inactive
Cc1ccc(S(=O)(=O)N2CCCN(C(=O)c3cc(-c4ccccc4)n[nH]3)CC2)cc1 | 93% (active) | 11% | -2 | 96% (active) | inactive | inactive | inactive | inactive
O=C(/C=C/c1ccccc1Cl)Nc1ccc(Br)c(OCCN2CCN(CCN3CCCC3)CC2)c1 | 89% (active) | 26% | -7 | 99% (active) | inactive | inactive | inactive | inactive
Cn1c(-c2ccccc2)cc2c3c(=O)cc(C(F)(F)F)[nH]c3ccc21 | 49% | 21% | -1 | 95% (active) | inactive | inactive | inactive | inactive
CN1CCN(CCCCCNc2c3ccccc3nc3ccccc23)CC1 | -8% | 57% (active) | 5 | 99% (active) | inactive | inactive | inactive | inactive
C=CCN1Cc2c(O)cccc2C(c2ccc(O)c(O)c2)C1 (stereo not given) | 6% | -5% | 0 | 97% (active) | inactive | inactive | inactive | inactive
CN(C)C(CNC(=O)c1cc(-c2ccncc2)c(-c2ccc(Cl)c(O)c2)o1)c1ccccc1 (stereo not given) | 28% | 28% | 0 | 91% (active) | inactive | inactive | inactive | inactive
Cc1cccc2[nH]c(-c3ccc(-c4ccc(CN5CCC(CCN6CCCCC6)CC5)cc4)cc3)nc12 | 100% (active) | 99% (active) | 6 | 100% (active) | inactive | inactive | inactive | inactive
NC(N)=Nc1nc(-c2ccc(NCc3ccc(CNc4cccc(-c5csc(N=C(N)N)n5)c4)cc3)cc2)cs1 | 99% (active) | 11% | 0 | 102% (active) | inactive | inactive | inactive | inactive
O=C(N[C@@H](Cc1ccccc1)[C@H](O)CNC1CCCCC1)c1cc(C2CCCC2)cc(N2CCCC2=O)c1 | 98% (active) | 17% | 0 | 100% (active) | inactive | inactive | inactive | inactive
